This is an account of results in the supplement of paper PMC11732987, “Enantioselective OTUD7B fragment discovery through chemoproteomics screening and high-throughput optimisation” (Communications Chemistry, 2025).

A number with no mark means an inactive call.

Experiment in all cases: log2 ratio of Biotin-Ahx-Ub-VS probe labelling (fragment/DMSO); higher = less target engagement (more negative = stronger competition), active = hit call of the paper (q ≤ 0.05, log2 ratio ≤ -1)
Holding throughout (settings): compound concentration: 200 uM; treatment time: 3 h

Assay [1] addresses T1, OTUD6B (UniProt Q8N6M0).
T1 sequence (whole entry): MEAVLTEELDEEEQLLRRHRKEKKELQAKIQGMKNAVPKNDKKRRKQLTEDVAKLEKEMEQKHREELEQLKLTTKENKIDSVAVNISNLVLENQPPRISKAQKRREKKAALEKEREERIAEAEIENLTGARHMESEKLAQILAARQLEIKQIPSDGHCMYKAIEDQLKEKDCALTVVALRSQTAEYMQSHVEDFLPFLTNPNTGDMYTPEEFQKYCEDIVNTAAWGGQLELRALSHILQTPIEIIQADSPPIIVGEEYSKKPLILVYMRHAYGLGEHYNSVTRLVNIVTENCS
The gist of the method: (§1)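 Labelling with Biotin-Ahx-Ub-VS (0.5 µM final, 1 h) followed a 3 h triplicate treatment of HEK293T lysate (495 µg per sample, Tris/CHAPS/IGEPAL buffer with protease inhibitors) with fragment at 200 µM or vehicle. Labelled DUBs were NeutrAvidin-enriched, digested with LysC and trypsin, and run by diaPASEF LC-MS/MS. The values, average log2 fragment/vehicle ratios by unpaired t-test, come from global-median-normalised Spectronaut label-free quantities. Proteins with ≥2 unique peptides were used.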

Assay [2] addresses T2, OTUD7B (UniProt Q6GQQ9).
T2 sequence (whole entry): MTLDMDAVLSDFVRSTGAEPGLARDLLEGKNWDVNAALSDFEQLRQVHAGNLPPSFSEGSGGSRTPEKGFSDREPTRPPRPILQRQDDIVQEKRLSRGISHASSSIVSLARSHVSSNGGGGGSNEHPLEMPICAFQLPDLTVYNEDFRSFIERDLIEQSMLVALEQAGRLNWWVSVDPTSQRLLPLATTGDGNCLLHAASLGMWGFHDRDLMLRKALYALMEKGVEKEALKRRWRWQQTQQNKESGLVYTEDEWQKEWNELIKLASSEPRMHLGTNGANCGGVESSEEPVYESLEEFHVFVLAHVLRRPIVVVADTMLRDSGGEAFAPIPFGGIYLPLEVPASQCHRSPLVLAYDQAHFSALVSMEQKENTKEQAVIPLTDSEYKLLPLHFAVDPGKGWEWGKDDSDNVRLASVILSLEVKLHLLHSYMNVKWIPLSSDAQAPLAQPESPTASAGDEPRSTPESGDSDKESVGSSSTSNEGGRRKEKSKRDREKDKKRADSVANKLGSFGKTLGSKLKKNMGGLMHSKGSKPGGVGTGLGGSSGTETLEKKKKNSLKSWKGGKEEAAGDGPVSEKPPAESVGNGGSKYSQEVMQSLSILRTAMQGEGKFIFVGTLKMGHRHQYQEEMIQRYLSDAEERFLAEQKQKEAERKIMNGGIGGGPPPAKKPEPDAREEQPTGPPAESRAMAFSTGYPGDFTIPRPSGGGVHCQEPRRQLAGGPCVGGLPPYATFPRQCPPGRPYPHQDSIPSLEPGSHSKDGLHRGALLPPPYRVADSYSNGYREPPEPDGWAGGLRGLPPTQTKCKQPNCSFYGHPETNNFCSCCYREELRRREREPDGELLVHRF
The gist of the method: as §1

The target in assay [3] is PRPF8 (UniProt Q6P2Q9). The gist of the method:
as §1

The target in assay [4] is T3, PSMD7 (UniProt P51665).
T3 sequence (whole entry): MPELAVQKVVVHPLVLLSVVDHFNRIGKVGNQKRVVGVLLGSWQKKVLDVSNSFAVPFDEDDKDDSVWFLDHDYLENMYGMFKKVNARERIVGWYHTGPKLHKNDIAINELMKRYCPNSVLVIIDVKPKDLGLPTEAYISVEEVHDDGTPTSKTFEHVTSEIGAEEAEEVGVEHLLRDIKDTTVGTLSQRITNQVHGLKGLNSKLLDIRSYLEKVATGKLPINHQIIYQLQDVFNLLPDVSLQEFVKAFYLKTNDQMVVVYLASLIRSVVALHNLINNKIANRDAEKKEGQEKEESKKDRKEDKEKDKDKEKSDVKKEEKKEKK
The gist of the method: as §1

The target in assay [5] is UCHL1 (UniProt P09936). Summed up: as §1
Chain of UCHL1 (P09936 whole entry, looked up): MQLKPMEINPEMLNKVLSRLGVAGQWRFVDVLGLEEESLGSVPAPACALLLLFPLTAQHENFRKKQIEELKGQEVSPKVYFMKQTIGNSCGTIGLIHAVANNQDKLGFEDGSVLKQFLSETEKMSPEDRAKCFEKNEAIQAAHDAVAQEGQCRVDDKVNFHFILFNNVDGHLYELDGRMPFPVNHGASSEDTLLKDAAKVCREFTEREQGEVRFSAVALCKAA
The target of assay [6] is T4, UCHL3 (UniProt P15374).
T4 sequence (whole entry): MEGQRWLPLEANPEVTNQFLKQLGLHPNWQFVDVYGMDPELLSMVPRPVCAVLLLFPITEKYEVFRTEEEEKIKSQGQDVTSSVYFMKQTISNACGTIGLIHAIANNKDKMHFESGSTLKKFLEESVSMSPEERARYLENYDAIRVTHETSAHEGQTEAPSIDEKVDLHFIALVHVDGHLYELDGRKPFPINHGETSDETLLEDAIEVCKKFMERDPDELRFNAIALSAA
Summed up:
as §1

Assay [7] addresses T5, UCHL5 (UniProt Q9Y5K5).
T5 sequence (whole entry): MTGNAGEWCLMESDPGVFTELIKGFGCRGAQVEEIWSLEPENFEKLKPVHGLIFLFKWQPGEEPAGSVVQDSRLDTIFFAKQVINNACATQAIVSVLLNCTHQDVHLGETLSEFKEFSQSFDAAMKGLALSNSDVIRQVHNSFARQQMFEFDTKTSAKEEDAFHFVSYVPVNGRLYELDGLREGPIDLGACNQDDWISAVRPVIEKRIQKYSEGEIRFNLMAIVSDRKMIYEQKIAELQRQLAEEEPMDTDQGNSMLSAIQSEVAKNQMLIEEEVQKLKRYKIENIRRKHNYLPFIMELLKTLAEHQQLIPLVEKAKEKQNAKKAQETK
The gist of the method: as §1

The target in assay [8] is USP10 (UniProt Q14694). The gist of the method: as §1
Chain of USP10 (Q14694 whole entry): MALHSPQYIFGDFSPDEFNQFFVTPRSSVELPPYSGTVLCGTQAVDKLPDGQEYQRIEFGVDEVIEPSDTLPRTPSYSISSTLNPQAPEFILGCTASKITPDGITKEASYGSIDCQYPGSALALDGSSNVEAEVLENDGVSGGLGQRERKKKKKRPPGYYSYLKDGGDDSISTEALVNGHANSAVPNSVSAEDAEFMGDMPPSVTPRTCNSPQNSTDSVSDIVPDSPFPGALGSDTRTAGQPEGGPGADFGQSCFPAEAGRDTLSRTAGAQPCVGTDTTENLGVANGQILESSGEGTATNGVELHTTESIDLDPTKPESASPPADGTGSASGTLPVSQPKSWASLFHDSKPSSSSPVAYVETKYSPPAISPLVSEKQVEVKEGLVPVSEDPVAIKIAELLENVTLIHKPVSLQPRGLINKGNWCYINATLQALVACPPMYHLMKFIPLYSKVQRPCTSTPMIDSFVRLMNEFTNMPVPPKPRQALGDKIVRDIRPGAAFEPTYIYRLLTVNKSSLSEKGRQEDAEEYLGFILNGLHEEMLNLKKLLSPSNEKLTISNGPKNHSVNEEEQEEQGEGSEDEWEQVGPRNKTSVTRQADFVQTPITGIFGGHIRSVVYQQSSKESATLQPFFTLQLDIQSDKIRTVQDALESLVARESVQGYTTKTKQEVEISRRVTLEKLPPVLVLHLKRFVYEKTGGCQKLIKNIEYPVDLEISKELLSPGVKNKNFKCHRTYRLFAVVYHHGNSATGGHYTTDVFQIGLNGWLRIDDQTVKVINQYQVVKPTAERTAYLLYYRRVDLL
Assay [9] deals with T6, USP15 (UniProt Q9Y4E8).
T6 sequence (whole entry): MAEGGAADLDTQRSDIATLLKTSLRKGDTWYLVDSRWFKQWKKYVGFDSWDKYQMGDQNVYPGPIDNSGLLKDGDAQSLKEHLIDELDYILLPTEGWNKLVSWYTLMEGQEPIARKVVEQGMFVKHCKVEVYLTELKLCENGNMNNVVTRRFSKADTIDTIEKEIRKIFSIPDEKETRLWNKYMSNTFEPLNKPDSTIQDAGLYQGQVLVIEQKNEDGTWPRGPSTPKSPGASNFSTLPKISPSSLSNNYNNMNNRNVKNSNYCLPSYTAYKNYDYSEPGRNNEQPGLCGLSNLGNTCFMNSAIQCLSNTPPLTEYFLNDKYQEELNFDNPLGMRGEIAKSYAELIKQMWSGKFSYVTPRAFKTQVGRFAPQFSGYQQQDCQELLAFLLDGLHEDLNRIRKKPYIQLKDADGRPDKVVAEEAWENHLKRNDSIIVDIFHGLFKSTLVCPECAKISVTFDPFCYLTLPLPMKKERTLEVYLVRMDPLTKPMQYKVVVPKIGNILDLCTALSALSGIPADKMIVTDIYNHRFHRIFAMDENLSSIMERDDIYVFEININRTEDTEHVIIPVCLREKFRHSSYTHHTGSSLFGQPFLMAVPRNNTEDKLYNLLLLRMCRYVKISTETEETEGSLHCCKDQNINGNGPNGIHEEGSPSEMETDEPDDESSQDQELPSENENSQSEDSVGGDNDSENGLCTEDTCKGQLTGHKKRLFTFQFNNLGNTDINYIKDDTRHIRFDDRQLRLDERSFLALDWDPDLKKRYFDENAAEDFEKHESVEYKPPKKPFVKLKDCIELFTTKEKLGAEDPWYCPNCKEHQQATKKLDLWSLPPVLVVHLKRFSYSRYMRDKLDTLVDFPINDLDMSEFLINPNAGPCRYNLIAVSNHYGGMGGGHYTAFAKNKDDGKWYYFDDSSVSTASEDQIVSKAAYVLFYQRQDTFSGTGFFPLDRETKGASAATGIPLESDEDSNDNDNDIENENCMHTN
The gist of the method:
as §1

Assay [10] deals with USP16 (UniProt Q9Y5T5). The gist of the method: as §1
Chain of USP16 (Q9Y5T5 whole entry, looked up): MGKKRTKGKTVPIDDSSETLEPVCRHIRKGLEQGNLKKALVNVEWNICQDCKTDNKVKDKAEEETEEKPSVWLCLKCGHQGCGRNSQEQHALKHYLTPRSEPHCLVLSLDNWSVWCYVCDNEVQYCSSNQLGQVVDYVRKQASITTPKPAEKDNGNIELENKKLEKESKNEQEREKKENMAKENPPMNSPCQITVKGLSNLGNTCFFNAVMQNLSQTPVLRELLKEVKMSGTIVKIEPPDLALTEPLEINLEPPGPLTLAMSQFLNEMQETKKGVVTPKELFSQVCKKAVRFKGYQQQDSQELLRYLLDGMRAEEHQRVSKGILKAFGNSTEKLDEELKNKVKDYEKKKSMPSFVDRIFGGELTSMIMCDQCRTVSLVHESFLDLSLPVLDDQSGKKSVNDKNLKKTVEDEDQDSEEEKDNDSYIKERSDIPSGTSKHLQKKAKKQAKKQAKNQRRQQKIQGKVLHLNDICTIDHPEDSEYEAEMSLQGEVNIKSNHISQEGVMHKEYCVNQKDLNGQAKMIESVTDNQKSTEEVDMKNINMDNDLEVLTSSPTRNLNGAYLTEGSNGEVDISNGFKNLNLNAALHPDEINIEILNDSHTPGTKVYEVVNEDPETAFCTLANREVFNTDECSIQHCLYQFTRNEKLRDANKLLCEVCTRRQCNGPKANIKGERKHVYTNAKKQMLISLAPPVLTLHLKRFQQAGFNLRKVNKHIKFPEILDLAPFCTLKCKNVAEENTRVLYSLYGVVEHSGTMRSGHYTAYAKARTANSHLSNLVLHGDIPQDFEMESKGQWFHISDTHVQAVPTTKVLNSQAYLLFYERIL

On to `CN1C(=O)c2ccc(NC(=O)CCl)cc2C1=O`, for which the “log2 ratio of Biotin-Ahx-Ub-VS probe labelling” value (shortened to “log2 ratio”) in assay [1] was -0.407; in [2] it was -1.76 (active); in [3], 0.154; in assay [4] it was -0.0627; in assay [5] it was -1.24 (active); in assay [6] it was 0.282. Also, the “log2 ratio” value was -0.2 in assay [7], -0.0313 in assay [8], -0.389 in assay [9] and -0.455 in assay [10].

For the compound `O=C(CCl)N[C@H]1CCS(=O)(=O)c2ccccc21`, the “log2 ratio” value was -0.0586 in assay [1]; -1.71 (active) in [2]; 0.0359 in assay [3]; -0.0772 in [4]; -1.5 (active) in assay [5]; 0.351 in assay [6]. Moreover, the “log2 ratio” value was -0.0806 in [7], -0.109 in assay [8], -0.195 in assay [9] and -0.601 in assay [10].

Regarding `Cc1ccc(-c2nnc(C)[nH]2)c(NC(=O)CCl)c1`, the “log2 ratio” value is -0.00419 in assay [1]; -0.183 in [2]; -0.0454 in [3]; -0.177 in assay [4]; -1.14 (active) in [5]; 0.176 in assay [6]. Besides, the “log2 ratio” value is -0.152 in assay [7], 0.0193 in [8], -0.0491 in assay [9] and 0.114 in assay [10].

As to `CC(NC(=O)CCl)c1csc(-c2ccccc2)n1.Cl` (stereo not given), the “log2 ratio” value is -0.597 in assay [1]; -1.07 (active) in assay [2]; -0.0372 in [3]; -0.175 in assay [4]; -1.3 (active) in assay [5]; -0.457 in assay [6]. Also, the “log2 ratio” value in assay [7] is -0.71; in [8], -0.126; in assay [9], -0.386; in assay [10], -1.03 (active).

On to `CN(CCc1ncc(Br)cn1)C(=O)CCl.Cl`, for which the “log2 ratio” value is -0.311 in assay [1]; -1.39 (active) in [2]; -0.0479 in [3]; -0.205 in assay [4]; -1.55 (active) in assay [5]; 0.504 in [6]. In addition, the “log2 ratio” value was -0.318 in assay [7], -0.276 in [8], -0.463 in [9] and -0.32 in assay [10].

For the compound `O=C(CCl)NC1CCOc2ccccc21` (stereo not given), the “log2 ratio” value in [1] is -0.54; in assay [2], -2.14 (active); in assay [3] it was -0.152; in assay [4] it was -0.0224; in [5], -1.84 (active); in assay [6] it was -0.57. Moreover, the “log2 ratio” value in assay [7] was -1.08 (active); in [8], -0.255; in assay [9], -0.851; in assay [10] it was -0.325.

In the case of `Cc1ccccc1OCC(=O)N1CCN(C(=O)CCl)CC1`, the “log2 ratio” value in assay [1] was -0.157; in assay [2], -0.203; in assay [3], 0.281; in assay [4] it was 0.113; in [5], -1.52 (active); in assay [6], 0.461. In addition, the “log2 ratio” value was -0.137 in assay [7], -0.173 in assay [8], -0.416 in [9] and -0.973 in assay [10].
